The whole screen tested about 360,000 compounds, of which about 2,100 (0.58%) were called active. The entries come from a sample that favours actives as a whole. Unmarked numbers belong to inactive results. Rule as the data show it: active = inhibition above about 36%; inactive = the rest.

Inhibition data for 57 compounds are collected here from PubChem BioAssay AID651699 (Sanford-Burnham Center for Chemical Genomics, 2012).

The experiment deals with NEDD8-conjugating enzyme Ubc12 (Homo sapiens) + NEDD8-activating enzyme E1 regulatory subunit (Homo sapiens) (UniProt P61081+Q13564). Description: inhibitors of cullin neddylation, primary screen, biochemical, TR-FRET, uHTS, NAE and Ubc12 (AID 651699). As to conditions: at 25 µM, stronger effect = higher value.
Chain of NEDD8-conjugating enzyme Ubc12 (Homo sapiens) + NEDD8-activating enzyme E1 regulatory subunit (Homo sapiens) (P61081 whole entry, looked up): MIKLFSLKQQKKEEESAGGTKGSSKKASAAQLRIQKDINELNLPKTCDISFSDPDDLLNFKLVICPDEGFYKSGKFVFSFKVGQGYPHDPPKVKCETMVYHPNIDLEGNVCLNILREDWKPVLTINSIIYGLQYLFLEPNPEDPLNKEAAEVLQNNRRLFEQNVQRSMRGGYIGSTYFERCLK
Chain of NEDD8-conjugating enzyme Ubc12 (Homo sapiens) + NEDD8-activating enzyme E1 regulatory subunit (Homo sapiens) (Q13564 whole entry, looked up): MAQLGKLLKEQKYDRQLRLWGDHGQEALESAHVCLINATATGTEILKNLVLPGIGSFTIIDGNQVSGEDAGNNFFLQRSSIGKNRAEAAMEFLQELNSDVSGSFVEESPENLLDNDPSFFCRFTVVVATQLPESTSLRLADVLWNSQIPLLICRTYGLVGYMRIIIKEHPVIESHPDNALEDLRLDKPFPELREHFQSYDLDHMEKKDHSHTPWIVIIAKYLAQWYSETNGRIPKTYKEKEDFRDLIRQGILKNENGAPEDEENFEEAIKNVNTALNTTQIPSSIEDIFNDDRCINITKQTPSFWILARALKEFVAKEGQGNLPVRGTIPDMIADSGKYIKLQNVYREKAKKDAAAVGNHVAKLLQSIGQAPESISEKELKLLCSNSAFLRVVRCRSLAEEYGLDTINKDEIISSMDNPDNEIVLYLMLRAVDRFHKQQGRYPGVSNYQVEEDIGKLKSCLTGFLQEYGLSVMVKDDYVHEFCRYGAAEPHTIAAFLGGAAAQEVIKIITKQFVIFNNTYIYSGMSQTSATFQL
A word on the inhibition: it is the relative decrease from the control value, in per cent. Regarding `COc1ccc(CNC(=O)CN(c2ccc(OC)c(Cl)c2)S(=O)(=O)c2ccc(C)cc2)cc1`, the inhibition is 8.36%.
With `O=c1cc(CO)oc(C(Nc2cccc(C(F)(F)F)c2)c2ccccn2)c1O` (configuration not stated) the figure was 0.9%; with `COc1ccc(/C=C/C(=O)OCC(=O)N2CCN(S(=O)(=O)c3ccc(C)cc3C)CC2)cc1OC`, 24.4%; with `O=C1NC(c2ccncc2)Nc2sc3c(c21)CCCC3` (configuration not stated), 44.1% (active).
In the case of `CN(C)c1nc(N)nc(CSc2nnnn2-c2cccc3ccccc23)n1`, the inhibition is -6.09%.
With `COc1cccc(NC(=O)CN(C)C(=O)/C=C/c2cn(-c3ccccc3)nc2-c2cccs2)c1` the figure was 60.2% (active); with `O=C(CCN1C(=O)c2ccccc2C1=O)C1=NN[C@@H]2C(=O)N(c3ccc(F)cc3)C(=O)[C@H]12`, -15%; with `COc1ccc(Cl)cc1NC(=O)CN(C)C(=O)c1cn(-c2ccccc2)nc1-c1cccs1`, -140%.
As to `COc1ccc(Br)cc1/C=N/Nc1ccc(S(=O)(=O)Nc2ccccc2C(=O)O)cc1[N+](=O)[O-]`, the inhibition was -8.62%.
`O=C(c1ccc(Cl)s1)N(Cc1nnc(-c2ccccc2Cl)o1)C1CC1`: the inhibition was 12.9%.
As for `COc1cccc2cc(/C(C)=N/NC(=O)c3ccco3)oc12`, the figure is -10.7%; as for `O=C(NCc1cccc(Cl)c1)C1=CC=CN2CCS(=O)(=O)N=C12`, 33% (active); as for `COc1cccc(C(=O)N/N=C(\C)c2cccc(NC(=O)c3ccc(F)cc3)c2)c1OC`, -8.13%.
Turning to `COc1ccc(-c2c(C#Cc3ccsc3)c3cc(-c4ccc(CN5CCOCC5)cc4)ccc3n2C)cc1`, the inhibition was 22.8%.
With `Cc1ccc(-n2nc3c(c2NC(=O)c2ccc4c(c2)OCO4)CSC3)c(C)c1` the figure was 18.4%.
Regarding `CCOC(=O)C1(Cc2ccccc2C)CCCN(C(=O)CCc2c(C)noc2C)C1` (configuration not stated), the inhibition is 3.81%.
With `O=C(NCc1nnnn1-c1ccc(Cl)cc1)c1ccc2c(c1)OCO2` the figure was -5.24%; with `CN(C)CC/C=C1\c2ccccc2CSc2ccccc21`, 6.08%.
`COc1ccc(-n2cc(CN(C)Cc3n[nH]c(=O)[nH]3)c(-c3cccc(F)c3)n2)cc1`: the inhibition was 47.7% (active).
On to `CCOc1ccc(NC(=O)CN(C)C(=O)Cc2sc(C)nc2-c2ccc(F)cc2)cc1OCC`, for which the inhibition was -1.44%.
As for `C=CCn1c(COc2ccc(F)cc2)nnc1SCC(=O)Nc1cccc(S(N)(=O)=O)c1`, the figure is 5.06%.
With `O=C(OCCOCn1cc(Br)c(=O)[nH]c1=O)c1ccccc1` the figure was 1.74%; with `CCO[C@H]1OC(C(=O)NCc2ccccc2)=C[C@@H](c2coc3ccccc3c2=O)[C@@H]1CCCO`, -9.63%.
With `CSCCC(NS(=O)(=O)/C=C/c1ccccc1)C(=O)N1CCC(C)CC1` (configuration not stated), the inhibition was 5.25%.
Turning to `Cc1ccc(NN=Nc2nc3c([nH]2)c(=O)n(C)c(=O)n3C)cc1`, the inhibition is 1.85%.
With `CC1Cc2ccccc2N1CC(=O)Nc1ccc2c(c1)OC(F)(F)O2` (configuration not stated), the inhibition was -5.99%.
Take `O=C(NCCCO)c1cc2c([nH]c3ccccc32)c(-c2ccc(F)cc2)n1`: the inhibition is 44.3% (active).
As for `Cc1ccc(-c2cc(C(=O)N/N=C/C=C/c3ccccc3)n[nH]2)o1`, the inhibition is -6.17%.
For the compound `CCN1CCCC1CNc1ncnc2c1[nH]c1ccc(F)cc12` (configuration not stated), the inhibition is 37% (active).
On to `Cc1c(C2=CCN(S(=O)(=O)c3ccc(Cl)cc3)CC2)c2ccccc2n1C`, for which the inhibition is -207%.
For the compound `CC(C)c1ccc(/C=C/C(=O)NCCCN2CCOCC2)cc1`, the inhibition was 6.59%.
As for `Cc1cc(=O)[nH]c(Nc2cccc(Br)c2)n1`, the figure is -6.28%; as for `COc1ccc(NC(=O)CCC(=O)N2CCN(S(=O)(=O)c3ccc(C)cc3)CC2)c(OC)c1`, 2.78%; as for `COc1ccc(C2c3[nH]c4ccccc4c3CCN2CCCn2cccn2)cc1C` (configuration not stated), 49.4% (active).
As for `COC(=O)c1ccc2nc(-c3ccc(F)cc3)c(Cc3ccc(C)cc3)n2c1`, the inhibition is 36.3%.
As to `Cn1c(=O)c(C(=O)Nc2ncccn2)c(O)c2ccccc21`, the inhibition was 27.6%.
On to `CC(Sc1ncnc2c1cnn2-c1ccccc1)C(=O)Nc1ccc(N2CCOCC2)cc1` (configuration not stated), for which the inhibition was 3.26%.
Turning to `Cc1nc2ccc(S(=O)(=O)NCC(=O)O)cc2s1`, the inhibition was 7.99%.
On to `O=C(Nc1c(Br)cc2c(c1Br)Cc1ccccc1-2)C(F)(F)F`, for which the inhibition was -31.9%.
In the case of `Cc1noc(C)c1COc1cccc(C(=O)Nc2cccnc2)c1`, the inhibition was -1.48%.
Take `CCN(CC(=O)Nc1c(F)cccc1F)C(=O)c1cnc(C)cn1`: the inhibition was -6.81%.
Consider `CCOC(=O)c1cnc2nc(SCc3ccccc3Cl)[nH]n2c1=O`, for which the inhibition is 36.4% (active).
With `CN(CC(=O)Nc1cccc2c1CCCC2)S(=O)(=O)c1ccc(Cl)cc1` the figure was 7.5%; with `COc1ccccc1N1CCN(C(=O)C(=O)N/N=C/c2ccccc2F)CC1`, -4.11%; with `Cc1nn2c(=O)cc(COC(=O)c3ccc(NC(=O)C(C)(C)C)cc3)nc2s1`, -2.19%.
As for `Cc1ccc(O)c(NC(=O)c2cc(-c3ccco3)on2)c1`, the inhibition is 5.21%.
Turning to `CCCCCn1c(=O)c(C(=O)OCC)c(Cl)c2ccccc21`, the inhibition is 4.01%.
With `CCN(CCNC(=O)C1=C(C)C(=O)OC12CCC(C)CC2)c1ccccc1` (configuration not stated), the inhibition was 0.38%.
For `Cc1ccc(NC(=O)CN(C)C(=O)COC(=O)c2nccnc2N)cc1`, the inhibition is 57.4% (active).
In the case of `CCCn1nc(NS(=O)(=O)c2ccc(F)cc2)c2cc3ccccc3nc21`, the inhibition is -5.34%.
With `COc1ccc(N(CC(=O)N/N=C/c2cccc3c2OCCO3)S(=O)(=O)c2ccc(NC(C)=O)cc2)cc1`, the inhibition was 38.9% (active).
As for `CC(=O)Nc1nc(C)c(-c2csc(Nc3ccc(S(N)(=O)=O)cc3)n2)s1`, the inhibition is 77% (active).
For the compound `O=C(c1ccc(Cl)cc1)N1N=C(c2ccccn2)CC1(O)C(F)(F)F` (configuration not stated), the inhibition was 46% (active).
As for `CCC(C)c1ccc(NC(=O)COC(=O)C2CCCC2)cc1` (configuration not stated), the figure is -5.48%; as for `COc1ccc(C2CC(c3cccs3)=NN2C(=O)CSc2nnc(N)s2)cc1OC` (configuration not stated), -4.71%.
As for `CC(=O)/C(=N\Nc1ccc(Cl)cc1Cl)Sc1cccc2cccnc12`, the inhibition is -3.61%.
With `COC(=O)c1sc(-c2ccc(C(C)(C)C)cc2)cc1NC(=O)/C=C/C(=O)O`, the inhibition was -17%.
